Measured values as given in PMC8222333, “AsCas12a ultra nuclease facilitates the rapid generation of therapeutic cell medicines”.
Numbering of substitutions follows the chain as printed.

B1: CGCG (dsDNA)
DNA 1: GCTATCTAGTGCTCAGTACGCACTGCGCGAGGAAACTTCTGGCAGGACCAGGTCATGAGATCGGAAGAGCACACGTCTGAACTCCAGTCA
DNA 2: TGACTGGAGTTCAGACGTGTGCTCTTCCGATCTCATGACCTGGTCCTGCCAGAAGTTTCCTCGCGCAGTGCGTACTGAGCACTAGATAGC
RNA: AAUUUCUACUCUUGUAGAUAGGAAACUUCUGGCAGGACC
B2: GACC (dsDNA)
DNA 1: B1 DNA 1 with C26G, G27A, G29C
DNA 2: B1 DNA 2 with C62G, C64T, G65C
RNA: B1 RNA
B3: CTCG (dsDNA)
DNA 1: B1 DNA 1 with G27T
DNA 2: B1 DNA 2 with C64A
RNA: B1 RNA
B4: GACG (dsDNA)
DNA 1: B1 DNA 1 with C26G, G27A
DNA 2: B1 DNA 2 with C64T, G65C
RNA: B1 RNA
B5: GAAA (dsDNA)
DNA 1: B1 DNA 1 with C26G, G27A, C28A, G29A
DNA 2: B1 DNA 2 with C62T, G63T, C64T, G65C
RNA: B1 RNA
B6: GAAG (dsDNA)
DNA 1: B1 DNA 1 with C26G, G27A, C28A
DNA 2: B1 DNA 2 with G63T, C64T, G65C
RNA: B1 RNA
B7: GACT (dsDNA)
DNA 1: B1 DNA 1 with C26G, G27A, G29T
DNA 2: B1 DNA 2 with C62A, C64T, G65C
RNA: B1 RNA
B8: GACA (dsDNA)
DNA 1: B1 DNA 1 with C26G, G27A, G29A
DNA 2: B1 DNA 2 with C62T, C64T, G65C
RNA: B1 RNA
B9: CGGA (dsDNA)
DNA 1: B1 DNA 1 with C28G, G29A
DNA 2: B1 DNA 2 with C62T, G63C
RNA: B1 RNA
B10: CGGT (dsDNA)
DNA 1: B1 DNA 1 with C28G, G29T
DNA 2: B1 DNA 2 with C62A, G63C
RNA: B1 RNA
B11: CGGC (dsDNA)
DNA 1: B1 DNA 1 with C28G, G29C
DNA 2: B1 DNA 2 with C62G, G63C
RNA: B1 RNA
B12: CGCT (dsDNA)
DNA 1: B1 DNA 1 with G29T
DNA 2: B1 DNA 2 with C62A
RNA: B1 RNA
B13: CTGG (dsDNA)
DNA 1: B1 DNA 1 with G27T, C28G
DNA 2: B1 DNA 2 with G63C, C64A
RNA: B1 RNA
B14: CTGC (dsDNA)
DNA 1: B1 DNA 1 with G27T, C28G, G29C
DNA 2: B1 DNA 2 with C62G, G63C, C64A
RNA: B1 RNA
B15: CTAC (dsDNA)
DNA 1: B1 DNA 1 with G27T, C28A, G29C
DNA 2: B1 DNA 2 with C62G, G63T, C64A
RNA: B1 RNA
B16: GAAT (dsDNA)
DNA 1: B1 DNA 1 with C26G, G27A, C28A, G29T
DNA 2: B1 DNA 2 with C62A, G63T, C64T, G65C
RNA: B1 RNA
B17: GAAC (dsDNA)
DNA 1: B1 DNA 1 with C26G, G27A, C28A, G29C
DNA 2: B1 DNA 2 with C62G, G63T, C64T, G65C
RNA: B1 RNA

What was measured:
Assay in all cases: Spec-seq (native PAGE EMSA with sequencing of bound and unbound); 25 mM Tris-HCl pH 7.4, 150 mM KCl, 5 mM MgCl2, 10% glycerol, 1 mM DTT, 40 ng/uL salmon sperm DNA; 400 nM Cas12a, 480 nM crRNA, 50 nM library, 37 C 1 h; native PAGE at room temperature; high values mean tight binding
Conditions in all cases: protein: recombinant
dAsCas12a S542R = dAsCas12a S542R (Acidaminococcus sp., UniProt U2UMQ6 1-1307, S542R;D908A;E993A;D1235A)
d-enCas12a = d-enCas12a (Acidaminococcus sp., UniProt U2UMQ6 1-1307, E174R;S542R;K548R;D908A;E993A;D1235A)
d-enCas12a-Ultra = d-enCas12a-Ultra (Acidaminococcus sp., UniProt U2UMQ6 1-1307, E174R;S542R;K548R;M537R;F870L;D908A;E993A;D1235A)
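Also: relative affinity from the bound to unbound sequence frequency ratio in Spec-seq.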

Row | Binder | binding signal (dAsCas12a S542R) | binding signal (d-enCas12a) | binding signal (d-enCas12a-Ultra)
1 | B1 | -8.29 lnKA | -3.31 lnKA | -0.79 lnKA
2 | B2 | -8.46 lnKA | -3.91 lnKA | -1.34 lnKA
3 | B3 | -6.92 lnKA | -3.29 lnKA | -0.685 lnKA
4 | B4 | -8.56 lnKA | -5.57 lnKA | -2.93 lnKA
5 | B5 | -8.7 lnKA | -5.87 lnKA | -3.36 lnKA
6 | B6 | -8.23 lnKA | -5.82 lnKA | -3.51 lnKA
7 | B7 | -8.65 lnKA | -5.63 lnKA | -3.01 lnKA
8 | B8 | -8.67 lnKA | -4.44 lnKA | -1.74 lnKA
9 | B9 | -8.76 lnKA | -5.73 lnKA | -3.26 lnKA
10 | B10 | -8.62 lnKA | -5.84 lnKA | -3.41 lnKA
11 | B11 | -8.51 lnKA | -5.63 lnKA | -3.15 lnKA
12 | B12 | -8.52 lnKA | -4.5 lnKA | -1.29 lnKA
13 | B13 | -8.46 lnKA | -5.9 lnKA | -3.29 lnKA
14 | B14 | -8.71 lnKA | -5.32 lnKA | -2.48 lnKA
15 | B15 | -8.27 lnKA | -4.66 lnKA | -1.69 lnKA
16 | B16 | -8.54 lnKA | -5.79 lnKA | -3.39 lnKA
17 | B17 | -8.59 lnKA | -5.9 lnKA | -3.33 lnKA
